Data as given in PubChem BioAssay (Tox21).
Activity calls are given as the source filed them. Where a call stands in place of a potency, no number is given. Unless noted, calls follow the shape of the dose curve; as a rule, active = well fitted curve in the direction sought with a large enough effect in the repeat runs; inconclusive = weak or mixed curves; inactive = no such curve, though single readings can be large; an effect the other way counts as inactive or inconclusive.

Assays:
[1] = qHTS assay for small molecule agonists of the p53 signaling pathway (AID 651631; calls by dose curve; also: nearly all actives have a fitted effect of over 15% in size; also: potency is read from the fitted curve at half-maximal effect)
How it was run: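 HCT-116 p53RE-bla reporter line, 16 h compound treatment at 37 °C, then fluorescence after 2 h with B/G FRET substrate.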

[2] = qHTS assay for small molecules that induce genotoxicity in human embryonic kidney cells expressing luciferase-tagged ATAD5 (AID 651632); also: nearly all actives have a fitted effect of over 15% in size; also: potency is read from the fitted curve at half-maximal effect
How it was run: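 Concentration-response screen for ATAD5 upregulation in HEK293T luciferase reporter cells; 16 hr treatment at 37C, then luminescence after 30 min with Amplite at room temperature.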

[3] = qHTS assay for small molecule agonists of the p53 signaling pathway - cell viability (AID 651633; calls by dose curve; also: nearly all actives have a fitted effect of over 30% in size; also: potency is read from the fitted curve at half-maximal effect)
How it was run: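 p53RE-bla cells were treated with compound for 16 hours at 37 C. Cytotoxicity was then measured as CellTiter-Glo luminescence after 30 min at room temperature.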

[4] = qHTS assay for small molecules that induce genotoxicity in human embryonic kidney cells expressing luciferase-tagged ATAD5 - cell viability (AID 651634; calls by dose curve; also: nearly all actives have a fitted effect of over 25% in size)
How it was run: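 15.5 hr compound or vehicle exposure of HEK293T cells expressing luciferase-tagged ATAD5 at 37C; live-cell protease activity is read by fluorescence after 30 min of CellTiter-Fluor.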

[5] = qHTS assay for small molecule disruptors of the mitochondrial membrane potential (AID 720635); also: potency is read from the fitted curve at half-maximal effect
How it was run: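 HepG2 cells exposed to compound 1 hr at 37C, then Mito-MPS dye 30 min. Ratio read of aggregate (540/590 nm) versus monomer (490/535 nm) fluorescence.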

[6] = qHTS assay to test for compound auto fluorescence at 590 nm (red) in HepG2 cells (AID 720674)
How it was run: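 HepG2 cells, 2,000 per well in MEM with 10% FBS, attached overnight at 37 C, then got 23 nL compound or DMSO. After 1 hr at 37 C, 5% CO2, red fluorescence was read at 540/590 nm against Rose Bengal sodium as reference.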

[7] = qHTS assay to test for compound auto fluorescence at 535 nm (green) in HepG2 cells (AID 720675)
[8] = qHTS assay to test for compound auto fluorescence at 460 nm (blue) in HEK293 cells (AID 720678)
How it was run: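 Blue-channel (Ex/Em 405/460 nm) intensity measured in HEK293 cultures after overnight compound exposure at 37C; signal expressed relative to triamterene. Cells plated 2,000 per well in 10% dialyzed FBS medium and allowed 4-5 hr to attach.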

[9] = qHTS assay to test for compound auto fluorescence at 590 nm (red) in HEK293 cells (AID 720679)
How it was run: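 Red-channel autofluorescence (Ex/Em 540/590 nm; Rose Bengal sodium reference) was measured after overnight 37C, 5% CO2 exposure of attached HEK293 cells, 2,000 per well in medium with 10% dialyzed FBS.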

[10] = qHTS assay to test for compound auto fluorescence at 535 nm (green) in HEK293 cells (AID 720680)
[11] = qHTS assay to test for compound auto fluorescence at 460 nm (blue) in HEK293 cell free culture (AID 720681)
How it was run: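 Compounds were added to cell-free DMEM with 10% FBS and fluorescence read directly. The blue channel used 405 nm excitation and 460 nm emission, with triamterene as the reference fluorophore.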

[12] = qHTS assay to test for compound auto fluorescence at 535 nm (green) in HEK293 cell free culture (AID 720682)
How it was run: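 Steps: dispense DMEM/10% FBS into empty wells; pin in compound or DMSO; measure fluorescence at 485/535 nm. Values are fluorescein equivalents.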

[13] = qHTS assay to test for compound auto fluorescence at 590 nm (red) in HEK293 cell free culture (AID 720683)
How it was run: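 Cell-free wells of DMEM with 10% FBS received compound, and intrinsic fluorescence was read at excitation/emission 540/590 nm. Values expressed as equivalence to Rose Bengal sodium.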

[14] = qHTS assay to test for compound auto fluorescence at 590 nm (red) in HepG2 cell free culture (AID 720684)
How it was run: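 Auto fluorescence equivalency versus Rose Bengal sodium, red channel Ex/Em 540/590 nm; compounds in cell-free MEM/10% FBS; DMSO vehicle control.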

[15] = qHTS assay to test for compound auto fluorescence at 460 nm (blue) in HepG2 cell free culture (AID 720685)
How it was run: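 Cell-free plates of MEM plus 10% FBS received 23 nL compound or DMSO vehicle; blue-channel (405/460 nm) intensity scored against triamterene as reference fluorophore.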

[16] = qHTS assay to test for compound auto fluorescence at 535 nm (green) in HepG2 cell free culture (AID 720686)
[17] = qHTS assay to test for compound auto fluorescence at 460 nm (blue) in HepG2 cells (AID 720687)
How it was run: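 HepG2 cells in MEM with 10% FBS, attached overnight at 37 C, were exposed to compound or DMSO for 1 hr at 37 C, 5% CO2. Blue fluorescence was read at 405/460 nm, with triamterene as reference fluorophore.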

[18] = target: Glucocorticoid receptor (Homo sapiens) (UniProt P04150); assay: qHTS assay to identify small molecule antagonists of the glucocorticoid receptor (GR) signaling pathway (AID 720692; active = well fitted inhibition curve with a large enough effect in the signal ratio in the repeat runs, not every such curve was filed as active; inconclusive = weak or mixed curves, or effect the other way; inactive = no such curve, though single readings can be large or run the other way; the % refers to the signal ratio)
Glucocorticoid receptor (Homo sapiens), sequence (P04150 whole entry, looked up): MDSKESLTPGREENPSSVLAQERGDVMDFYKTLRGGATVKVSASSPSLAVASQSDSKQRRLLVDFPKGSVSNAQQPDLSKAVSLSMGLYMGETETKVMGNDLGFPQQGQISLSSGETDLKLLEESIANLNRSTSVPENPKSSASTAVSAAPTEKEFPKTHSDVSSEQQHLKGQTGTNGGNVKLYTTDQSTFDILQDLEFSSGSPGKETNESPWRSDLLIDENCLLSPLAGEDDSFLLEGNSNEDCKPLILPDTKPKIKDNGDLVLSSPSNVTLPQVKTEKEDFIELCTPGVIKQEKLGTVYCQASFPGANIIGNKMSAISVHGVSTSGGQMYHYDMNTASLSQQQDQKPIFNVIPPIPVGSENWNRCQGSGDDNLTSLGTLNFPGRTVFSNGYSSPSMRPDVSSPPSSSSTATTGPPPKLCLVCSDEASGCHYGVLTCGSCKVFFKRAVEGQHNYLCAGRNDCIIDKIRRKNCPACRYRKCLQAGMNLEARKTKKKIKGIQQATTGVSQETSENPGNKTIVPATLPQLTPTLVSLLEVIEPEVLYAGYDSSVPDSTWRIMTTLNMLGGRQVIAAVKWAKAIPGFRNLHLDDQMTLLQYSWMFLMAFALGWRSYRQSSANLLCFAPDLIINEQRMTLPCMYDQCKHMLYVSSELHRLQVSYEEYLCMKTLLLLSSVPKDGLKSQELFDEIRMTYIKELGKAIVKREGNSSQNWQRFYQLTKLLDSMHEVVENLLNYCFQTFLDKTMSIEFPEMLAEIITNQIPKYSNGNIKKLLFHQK
How it was run: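 Tox21 10K library screened in concentration-response for blockade of dexamethasone (5 nM final)-induced GRE-bla reporter activity in HeLa cells; 18 h treatment, fluorescence read.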

[19] = qHTS assay for small molecule disruptors of the mitochondrial membrane potential - cell viability (AID 720634; calls by dose curve;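 also: human HepG2 liver cancer cells; nearly all actives have a fitted effect of over 20% in size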)
How it was run: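 In this qHTS format, HepG2 cells plated overnight were pinned with compound, incubated 1 hr, and assayed for ATP luminescence with CellTiter-Glo after m-MPI dye addition.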

[20] = target: Glucocorticoid receptor (Homo sapiens) (UniProt P04150); assay: qHTS assay to identify small molecule agonists of the glucocorticoid receptor (GR) signaling pathway (AID 720691; active = well fitted activation curve with a large enough effect in the signal ratio in the repeat runs, not every such curve was filed as active; inconclusive = weak or mixed curves, or effect the other way; inactive = no such curve, though single readings can be large or run the other way; the % refers to the signal ratio; also: potency is read from the fitted curve at half-maximal effect); conditions: GR-bla HeLa, beta-lactamase reporter ratio, 18 h; activation: at 62.4 µM (top of the series)
How it was run: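 Measures GR pathway activation through a GRE-beta-lactamase reporter stably integrated in HeLa cells, with 18 h compound treatment at 37 C and fluorescence detection using a FRET substrate.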

Structure (SMILES): COc1ccc(CCNCC(O)COc2cccc(C)c2)cc1OC (centres undefined)
- Potency [1]: inactive
- Potency [2]: inactive
- Potency [3]: inactive
- Potency [4]: inactive
- Potency [5]: inactive
- Potency [6]: inactive
- Potency [7]: inactive
- Potency [8]: inactive
- Potency [9]: inactive
- Potency [10]: inactive
- Potency [11]: inactive
- Potency [12]: inactive
- Potency [13]: inactive
- Potency [14]: inactive
- outcome [15]: inactive
- Potency [16]: inactive
- outcome [17]: inactive
- Potency [18]: inactive

Structure (SMILES): NCc1ccccc1CC(=O)N[C@@H]1C(=O)N2C(C(=O)O)=C(CSc3nnnn3CC(=O)O)CS[C@H]12
- Potency [1]: inactive
- Potency [2]: inactive
- Potency [3]: inactive
- Potency [19]: inactive
- Potency [6]: inactive
- Potency [7]: inactive
- Potency [8]: inactive
- Potency [9]: inactive
- Potency [10]: inactive
- Potency [11]: inactive
- Potency [12]: inactive
- Potency [13]: inactive
- Potency [14]: inactive
- outcome [15]: inactive
- Potency [16]: inactive
- outcome [17]: inactive
- Potency [20]: inactive
- Potency [18]: inactive

Structure (SMILES): CC(C)CN(C[C@@H](OP(=O)(O)O)[C@H](Cc1ccccc1)NC(=O)O[C@H]1CCOC1)S(=O)(=O)c1ccc(N)cc1
- Potency [1]: inactive
- Potency [2]: inactive
- Potency [3]: inactive
- Potency [4]: inactive
- Potency [6]: inactive
- Potency [7]: inactive
- Potency [8]: inactive
- Potency [9]: inactive
- Potency [10]: inactive
- Potency [11]: inactive
- Potency [12]: inactive
- Potency [13]: inactive
- Potency [14]: inactive
- outcome [15]: inactive
- Potency [16]: inactive
- outcome [17]: inactive
- Potency [20]: inactive
- Potency [18]: inactive

Structure (SMILES): O=[N+]([O-])c1ccc(Oc2ccc(N=C=S)cc2)cc1
- Potency [1]: 13300 nM (active)
- Potency [2]: inactive
- Potency [3]: inactive
- Potency [4]: inactive
- Potency [5]: 5960 nM (active)
- Potency [6]: inactive
- Potency [7]: inactive
- Potency [8]: inactive
- Potency [9]: inactive
- Potency [10]: inactive
- Potency [11]: inactive
- Potency [12]: inactive
- Potency [13]: inactive
- Potency [14]: inactive
- outcome [15]: inactive
- Potency [16]: inactive
- outcome [17]: inactive

Structure (SMILES): CO/N=C(\C(=O)N[C@@H]1C(=O)N2C(C(=O)O)=C(CSC(=O)c3ccco3)CS[C@H]12)c1csc(N)n1
- Potency [1]: inactive
- Potency [2]: inactive
- Potency [3]: inactive
- Potency [19]: inactive
- Potency [6]: inactive
- Potency [7]: inactive
- Potency [8]: inactive
- Potency [9]: inactive
- Potency [10]: inactive
- Potency [11]: inactive
- Potency [12]: inactive
- Potency [13]: inactive
- Potency [14]: inactive
- outcome [15]: inactive
- Potency [16]: inactive
- outcome [17]: inactive
- Potency [20]: inactive
- Potency [18]: inactive

Structure (SMILES): CC(=O)OC[C@H]1O[C@@H](O[C@H]2[C@H](O)[C@@H](OC(=O)c3ccccc3C(=O)O)[C@H](O)O[C@@H]2COC(C)=O)[C@H](O)[C@@H](OC(=O)c2ccccc2C(=O)O)[C@@H]1O
- Potency [1]: inactive
- Potency [2]: inactive
- Potency [3]: inactive
- Potency [19]: inactive
- Potency [5]: inactive
- Potency [6]: inactive
- Potency [7]: inactive
- Potency [8]: inactive
- Potency [9]: inactive
- Potency [10]: inactive
- Potency [11]: inactive
- Potency [12]: inactive
- Potency [13]: inactive
- outcome [15]: inactive
- Potency [16]: inactive
- outcome [17]: inactive
- Potency [18]: inactive

Structure (SMILES): CC(C(=O)O)c1ccc(N2Cc3ccccc3C2=O)cc1 (centres undefined)
- Potency [1]: inactive
- Potency [2]: 596 nM (active)
- Potency [3]: inactive
- Potency [4]: inactive
- Potency [6]: inactive
- Potency [7]: inactive
- Potency [8]: inactive
- Potency [9]: inactive
- Potency [10]: inactive
- Potency [11]: inactive
- Potency [12]: inactive
- Potency [13]: inactive
- Potency [14]: inactive
- outcome [15]: inactive
- Potency [16]: inactive
- outcome [17]: inactive
- Potency [20]: inactive

Structure (SMILES): COc1cc2[nH]c(C)c(CCN3CCN(c4ccccc4)CC3)c2cc1OC
- Potency [1]: inactive
- Potency [2]: inactive
- Potency [3]: inactive
- Potency [4]: inactive
- Potency [19]: inactive
- Potency [6]: inactive
- Potency [8]: inactive
- Potency [9]: inactive
- Potency [10]: inactive
- Potency [11]: inactive
- Potency [12]: inactive
- Potency [13]: inactive
- outcome [15]: inactive
- Potency [16]: inactive
- outcome [17]: inactive
- Potency [20]: inactive
- Potency [18]: inactive

Structure (SMILES): CCC(=O)OCC(=O)[C@@]1(OC(=O)CC)[C@H](C)C[C@H]2[C@H]3[C@H]([C@@H](O)C[C@@]21C)[C@@]1(C)C=CC(=O)C=C1C[C@H]3Cl
- Potency [1]: inactive
- Potency [2]: inactive
- Potency [3]: inactive
- Potency [19]: inactive
- Potency [6]: inactive
- Potency [7]: inactive
- Potency [8]: inactive
- Potency [9]: inactive
- Potency [10]: inactive
- Potency [11]: inactive
- Potency [12]: inactive
- Potency [13]: inactive
- outcome [15]: inactive
- Potency [16]: inactive
- outcome [17]: inactive
- Potency [20]: 20.4 nM (active)

Structure (SMILES): CC[C@@]1(O)C(=O)OCc2c1cc1n(c2=O)Cc2cc3c([N+](=O)[O-])cccc3nc2-1
- Potency [1]: 473 nM (active)
- Potency [2]: inactive
- Potency [3]: 473 nM (active)
- Potency [19]: inactive
- Potency [6]: inactive
- Potency [7]: inactive
- Potency [8]: inactive
- Potency [9]: inactive
- Potency [10]: inactive
- Potency [11]: inactive
- Potency [12]: inactive
- Potency [13]: inactive
- Potency [14]: inactive
- outcome [15]: inactive
- Potency [16]: inactive
- outcome [17]: inactive
- activation [20]: 5.3% [inconclusive] (active)

Structure (SMILES): CCCCCCCCCCCCCCCC(=O)O[C@@H]1[C@@H](O)[C@@H](O)[C@@H]([C@H](NC(=O)[C@@H]2C[C@@H](CCC)CN2C)[C@H](C)Cl)O[C@@H]1SC
- Potency [1]: inactive
- Potency [2]: inactive
- Potency [3]: inactive
- Potency [4]: inactive
- Potency [6]: inactive
- Potency [7]: inactive
- Potency [8]: inactive
- Potency [9]: inactive
- Potency [11]: inactive
- Potency [12]: inactive
- Potency [13]: inactive
- Potency [14]: inactive
- outcome [15]: inactive
- Potency [16]: inactive
- outcome [17]: inactive
- Potency [20]: inactive
- Potency [18]: inactive

Structure (SMILES): CCOC(=O)[C@H](CCc1ccccc1)N[C@H]1CCCN2CCC[C@@H](C(=O)O)N2C1=O
- Potency [1]: inactive
- Potency [2]: inactive
- Potency [3]: inactive
- Potency [19]: inactive
- Potency [5]: inactive
- Potency [6]: inactive
- Potency [7]: inactive
- Potency [8]: inactive
- Potency [9]: inactive
- Potency [10]: inactive
- Potency [11]: inactive
- Potency [12]: inactive
- Potency [13]: inactive
- Potency [14]: inactive
- outcome [15]: inactive
- Potency [16]: inactive
- outcome [17]: inactive
- Potency [20]: inactive
- Potency [18]: inactive

Structure (SMILES): COc1ccc(CCNC[C@H](O)c2ccc(O)cc2)cc1OC
- Potency [1]: inactive
- Potency [2]: inactive
- Potency [3]: inactive
- Potency [19]: inactive
- Potency [6]: inactive
- Potency [8]: inactive
- Potency [9]: inactive
- Potency [10]: inactive
- Potency [11]: inactive
- Potency [12]: inactive
- Potency [14]: inactive
- outcome [15]: inactive
- Potency [16]: inactive
- outcome [17]: inactive
- Potency [18]: inactive
